Measured values published in PubChem BioAssay AID1159580 (chemical genetic matrix, 2015).
In all, about 5,500 compounds went through this assay and about 2,000 (36%) were called active. Inconclusive results (about 18%) are left out. Rule as the data show it: active = normalized growth mostly below about 0.91 (no sharp cut-off); inconclusive = no clear call, values can overlap the other calls; inactive = mostly above about 0.92. The list shows a part of the results.

Assay: chemical genetic growth profiling, strain panel (AID 1159580);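 also: tested at 20 µM; growth read once vehicle control cultures reached saturation at 30 °C; 1 = growth at the plate median or of vehicle wells; lower values mean less growth of the strain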
Conditions: growth OD

Measured: normalized growth

CC1(C)S[C@@H]2[C@H](NC(=O)[C@H](NC(=O)N3CCNC3=O)c3ccccc3)C(=O)N2C1C(=O)O (stereo partly drawn)
inactive: S. cerevisiae deletion strains, locus YJR075W, strain HOC1, stronger effect = lower value 1.01 | S. cerevisiae deletion strains, locus YKL009W, strain mrt4, stronger effect = lower value 0.967 | S. cerevisiae deletion strains, locus YKL068W, stronger effect = lower value 0.979 | S. cerevisiae deletion strains, locus YKL085W, strain MDH1 (second series), stronger effect = lower value 0.998 | S. cerevisiae deletion strains, locus YKL085W, strain MDH1, stronger effect = lower value 0.998 | S. cerevisiae deletion strains, locus YKL160W, strain elf1, stronger effect = lower value 0.957 | S. cerevisiae deletion strains, locus YKL190W, strain CNB1, stronger effect = lower value 0.995 | S. cerevisiae deletion strains, locus YKR001C, strain vps1, stronger effect = lower value 1 | S. cerevisiae deletion strains, locus YKR026C, strain gcn3, stronger effect = lower value 0.999 | S. cerevisiae deletion strains, locus YKR091W, strain srl3, stronger effect = lower value 0.974 | S. cerevisiae deletion strains, locus YLL001W, strain dnm1, stronger effect = lower value 0.957 | S. cerevisiae deletion strains, locus YLL026W, stronger effect = lower value 0.984 | S. cerevisiae deletion strains, locus YLL041C, strain sdh2, stronger effect = lower value 0.983 | S. cerevisiae deletion strains, locus YLR027C, strain aat2, stronger effect = lower value 0.976 | S. cerevisiae deletion strains, locus YLR039C, strain RIC1, stronger effect = lower value 1 | S. cerevisiae deletion strains, locus YLR058C, strain SHM2, stronger effect = lower value 0.989 | S. cerevisiae deletion strains, locus YLR102C, strain apc9, stronger effect = lower value 0.992 | S. cerevisiae deletion strains, locus YLR113W, strain HOG1, stronger effect = lower value 0.956 | S. cerevisiae deletion strains, locus YLR221C, strain rsa3, stronger effect = lower value 0.964 | S. cerevisiae deletion strains, locus YLR258W, strain gsy2, stronger effect = lower value 0.988 | S. cerevisiae deletion strains, locus YLR262C, strain YPT6 (second series), stronger effect = lower value 0.958 | S. cerevisiae deletion strains, locus YLR262C, strain YPT6, stronger effect = lower value 0.98 | S. cerevisiae deletion strains, locus YLR268W, strain sec22, stronger effect = lower value 0.993 | S. cerevisiae deletion strains, locus YLR320W, strain mms22, stronger effect = lower value 0.956 | S. cerevisiae deletion strains, locus YLR330W, strain CHS5, stronger effect = lower value 0.997 | S. cerevisiae deletion strains, locus YLR342W, strain FKS1 (second series), stronger effect = lower value 1.01 | S. cerevisiae deletion strains, locus YLR342W, strain FKS1, stronger effect = lower value 0.993 | S. cerevisiae deletion strains, locus YLR357W, strain rsc2, stronger effect = lower value 0.977 | S. cerevisiae deletion strains, locus YLR370C, strain arc18, stronger effect = lower value 0.98 | S. cerevisiae deletion strains, locus YLR371W, strain rom2, stronger effect = lower value 0.997 | S. cerevisiae deletion strains, locus YLR384C, strain iki3, stronger effect = lower value 0.976 | S. cerevisiae deletion strains, locus YLR418C, strain cdc73, stronger effect = lower value 0.995 | S. cerevisiae deletion strains, locus YML016C, strain PPZ1, stronger effect = lower value 1 | S. cerevisiae deletion strains, locus YML032C, strain rad52, stronger effect = lower value 1.01 | S. cerevisiae deletion strains, locus YML120C, strain ndi1, stronger effect = lower value 0.959 | S. cerevisiae deletion strains, locus YML124C, strain tub3, stronger effect = lower value 0.996 | S. cerevisiae deletion strains, locus YMR058W, strain fet3, stronger effect = lower value 0.973 | S. cerevisiae deletion strains, locus YMR078C, strain ctf18, stronger effect = lower value 0.98 | S. cerevisiae deletion strains, locus YMR125W, strain sto1, stronger effect = lower value 1 | S. cerevisiae deletion strains, locus YMR129W, stronger effect = lower value 0.991 | S. cerevisiae deletion strains, locus YMR205C, strain PFK2, stronger effect = lower value 0.954 | S. cerevisiae deletion strains, locus YMR223W, strain ubp8, stronger effect = lower value 0.962 | S. cerevisiae deletion strains, locus YMR231W, strain pep5, stronger effect = lower value 0.985 | S. cerevisiae deletion strains, locus YMR307W, strain GAS1, stronger effect = lower value 1.08 | S. cerevisiae deletion strains, locus YNL067W, strain RPL9B, stronger effect = lower value 1.02 | S. cerevisiae deletion strains, locus YNL071W, strain lat1, stronger effect = lower value 0.989 | S. cerevisiae deletion strains, locus YNL128W, strain TEP1, stronger effect = lower value 0.991 | S. cerevisiae deletion strains, locus YNL183C, strain NPR1, stronger effect = lower value 0.942 | S. cerevisiae deletion strains, locus YNL209W, strain ssb2, stronger effect = lower value 0.989 | S. cerevisiae deletion strains, locus YNL233W, strain BNI4, stronger effect = lower value 1.04 | S. cerevisiae deletion strains, locus YNL248C, strain rpa49, stronger effect = lower value 0.993 | S. cerevisiae deletion strains, locus YNL250W, strain rad50, stronger effect = lower value 0.975 | S. cerevisiae deletion strains, locus YNL271C, strain bni1, stronger effect = lower value 1 | S. cerevisiae deletion strains, locus YNL298W, strain CLA4, stronger effect = lower value 0.978 | S. cerevisiae deletion strains, locus YNL307C, strain MCK1, stronger effect = lower value 0.994 | S. cerevisiae deletion strains, locus YNL322C, strain KRE1 (second series), stronger effect = lower value 0.983 | S. cerevisiae deletion strains, locus YNL322C, strain KRE1, stronger effect = lower value 0.993 | S. cerevisiae deletion strains, locus YNR049C, strain mso1, stronger effect = lower value 0.975 | S. cerevisiae deletion strains, locus YNR052C, strain pop2, stronger effect = lower value 0.986 | S. cerevisiae deletion strains, locus YOL006C, strain TOP1, stronger effect = lower value 1.04 | S. cerevisiae deletion strains, locus YOL012C, strain htz1 1.4 | S. cerevisiae deletion strains, locus YOL147C, strain pex11, stronger effect = lower value 0.985 | S. cerevisiae deletion strains, locus YOR001W, strain rrp6, stronger effect = lower value 0.981 | S. cerevisiae deletion strains, locus YOR061W, strain CKA2, stronger effect = lower value 1 | S. cerevisiae deletion strains, locus YOR069W, strain VPS5, stronger effect = lower value 0.988 | S. cerevisiae deletion strains, locus YOR070C, strain gyp1, stronger effect = lower value 0.992 | S. cerevisiae deletion strains, locus YOR080W, strain dia2, stronger effect = lower value 0.969 | S. cerevisiae deletion strains, locus YOR083W, strain WHI5, stronger effect = lower value 0.957 | S. cerevisiae deletion strains, locus YOR106W, strain vam3, stronger effect = lower value 0.951 | S. cerevisiae deletion strains, locus YOR136W, strain idh2, stronger effect = lower value 0.996 | S. cerevisiae deletion strains, locus YOR144C, strain elg1, stronger effect = lower value 1.01 | S. cerevisiae deletion strains, locus YOR184W, strain ser1, stronger effect = lower value 0.991 | S. cerevisiae deletion strains, locus YOR231W, strain MKK1, stronger effect = lower value 0.975 | S. cerevisiae deletion strains, locus YOR265W, strain rbl2, stronger effect = lower value 0.983 | S. cerevisiae deletion strains, locus YOR270C, strain vph1, stronger effect = lower value 0.968 | S. cerevisiae deletion strains, locus YOR290C, strain snf2, stronger effect = lower value 0.936 | S. cerevisiae deletion strains, locus YOR316C, strain cot1, stronger effect = lower value 0.99 | S. cerevisiae deletion strains, locus YPL051W, strain arl3, stronger effect = lower value 0.99 | S. cerevisiae deletion strains, locus YPL078C, strain atp4, stronger effect = lower value 0.974 | S. cerevisiae deletion strains, locus YPL106C, strain sse1, stronger effect = lower value 0.944 | S. cerevisiae deletion strains, locus YPL240C, strain hsp82, stronger effect = lower value 0.985 | S. cerevisiae deletion strains, locus YPL256C, strain CLN2, stronger effect = lower value 0.955 | S. cerevisiae deletion strains, locus YPR119W, strain clb2, stronger effect = lower value 0.997 | S. cerevisiae deletion strains, locus YPR141C, strain kar3, stronger effect = lower value 0.989 | S. cerevisiae deletion strains, locus YPR163C, strain tif3, stronger effect = lower value 0.975 | S. cerevisiae deletion strains, locus YPR167C, strain met16, stronger effect = lower value 0.985 | S. cerevisiae deletion strains, strain wtn01, stronger effect = lower value 1 | S. cerevisiae strains, strain wild type, stronger effect = lower value 1
